Hits are enriched below; roughly 13% of the tested compounds scored in any of these assays.
A350 fluor: A350 region autofluorescence | max dye-equivalent concentration, M | Compound autofluorescence, 340/450 nm, Alexa 350 dye-equivalents; active compounds read high | hit rate 11% among 59,000; in the data active means max dye-equivalent concentration above about 10 nM; inconclusive means mostly about 1.1 nM to 9.6 nM
HSD17B inh: HSD17B dehydrogenase inhibition. Q99714. recombinant HSD17B10, NADH fluorescence kinetic. Potency, µM (highest dose often 57.1 µM), for inactives: top-dose activity change, negative = inhibition, usual class: inhibitors. hit rate 7.6% among 75,000. AID 893;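 further: the protocol describes HADH2 (HSD17B10) and not the HSD17B4 of the title; potency means the concentration at half of the fitted maximal effect; on the % scale 0 is the no-effect control and ±100 the full control effect; nearly all actives have a fitted effect of over 70% in size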
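His-tagged E. coli-expressed HADH2 at 20 nM in 100 mM Tris-HCl pH 9.0 with 0.01 % Tween-20, preincubated 15 min with compound at room temperature. Reaction with 1 mM NAD+ and 90 uM beta-hydroxybutyryl coenzyme A; NADH fluorescence (360/450 nm) read kinetically over 4 min, last minus first point.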
AID923: qHTS Assay for Allosteric/Competitive Inhibitors of Caspase-1: Spectroscopic Profiling in AFC Spectral Region | compound fluorescence, AFC spectral region (405/520 nm) | Potency, µM (series often up to 57.5 µM), for inactives: at the highest dose fluorescence increase, most hits filed as activators | hit rate 1.1% among 75,000 | AID 923, 2007; further: potency means the concentration at half of the fitted maximal effect; 0% is about no effect
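Baseline compound fluorescence (AFC region, 405 nm ex/520 nm em) taken from the intercept of kinetic reads with 50 nM caspase-1 and 5 uM Ac-WEHD-AFC; normalized to an on-plate AFC standard curve; compounds titrated up to 57 uM.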
HADH2 inhib: blocks human hydroxyacyl-CoA dehydrogenase type II. Q99714. recombinant HADH2, NADH fluorescence, beta-hydroxybutyryl-CoA. Potency, µM (highest dose often 57.1 µM), inactives show at the highest dose activity change, negative = inhibition, actives largely listed as inhibitors. hit rate 3.4% among 73,000. AID 886; further: potency means the concentration at half of the fitted maximal effect; on the % scale 0 is the no-effect control and ±100 the full control effect; nearly all actives have a fitted effect of over 60% in size
Target sequence (Q99714 whole entry, looked up, one chain of several): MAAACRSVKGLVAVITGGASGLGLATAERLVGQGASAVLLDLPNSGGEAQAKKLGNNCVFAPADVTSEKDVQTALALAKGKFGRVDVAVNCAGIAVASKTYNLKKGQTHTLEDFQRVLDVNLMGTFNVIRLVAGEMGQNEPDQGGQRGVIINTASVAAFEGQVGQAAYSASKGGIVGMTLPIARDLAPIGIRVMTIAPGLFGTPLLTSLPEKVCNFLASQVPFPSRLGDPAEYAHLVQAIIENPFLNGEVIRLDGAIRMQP
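Activity measured as NADH fluorescence gain (360/450 nm), taken as the change between first and last reads of a 4-min kinetic run. Conditions: pH 9.0 Tris buffer, 20 nM E. coli-expressed His-tagged enzyme, 1 mM NAD+, 90 uM beta-hydroxybutyryl-CoA; 15-min compound preincubation.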
4MU fluor: 4-MU region autofluorescence; hit rate 11% among 59,000; max dye-equivalent concentration, M; compound autofluorescence, 340/450 nm, 4-MU equivalents; active compounds read high; in the data active means max dye-equivalent concentration above about 10 nM; inconclusive means mostly about 1.1 nM to 9.6 nM
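Intrinsic fluorescence at 340/450 nm (ex/em) was read after 15 min at room temperature in pH 8.0, 100 mM Tris. Each compound concentration expressed as 4-MU-equivalent concentration from a six-point 4-MU standard series on each plate.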
Starred values were filed as active, the others as inactive; i = inactive; ? = inconclusive; / = no result given; [ ] = another dose, or the depositor's remark. Unless noted, the call rests on the fitted dose curve; in most records, active means well fitted curve in the direction sought with a large enough effect; inconclusive means small, poorly fitted or top-dose-only effect, or another doubt; inactive means no such curve, though single readings can be large; an effect the other way counts as inactive or inconclusive.

SMILES	A350 fluor	HSD17B inh	AID923	HADH2 inhib	4MU fluor
C[C@@H](C(=O)NCc1ccccc1)[C@@H]1C[C@@]1(C)[C@@H](NC(=O)OCc1ccccc1)c1ccccc1	/	0%	-1%	1%	/
O=C(NCCCN1CCOCC1)c1cc(-c2cccs2)on1	i	4%	0%	-8%	i
COC(=O)C1=C(C)NC(C)=C(C(=O)OC)C1c1cc2cc(C)ccc2[nH]c1=O	2e-07M*	32µM*	4%	9%	1.5e-07M*
CCOC(=O)OCC1OC(C#Cc2ccc(Br)cc2)C=CC1OC(=O)OCC (centres undefined)	/	-12%[11.4 µM]	-1%[11.5 µM]	?	/
O=C(O)[C@@H]1[C@@H](C(=O)NCc2ccncc2)[C@@H]2C=C[C@@H]1O2	?	-2%[11.4 µM]	3%[11.5 µM]	8%[11.4 µM]	?
COc1cccc(C2C(C(=O)c3cccs3)=C(O)C(=O)N2c2cc(C)on2)c1 (centres undefined)	i	/	/	/	i
COc1ccc2c(c1)c(CC(=O)O)c(C)n2Cc1ccc(F)cc1	i	-9%	-1%	9%	i
COCCCNc1oc(-c2ccccc2OC)nc1C#N	1.1e-07M*	32µM*	0%	25µM*	8.8e-08M*
COc1ccccc1-c1nc(C#N)c(N2CCN(C(c3ccccc3)c3ccccc3)CC2)o1	8.7e-08M*	4µM*	0%	25µM*	9.2e-08M*
Cn1c(=O)c(-c2ccc(Cl)cc2)nc2cnc(Oc3cccc(Cl)c3)nc21	i	-12%	0%	-7%	i
COc1ccccc1CN1CC[C@@]2(CCCN(C(=O)c3c(C)noc3C)C2)C1	i	-2%	1%	17%	i
CCSc1sccc1C1C(C#N)=C(N)N(c2cccnc2)C2=C1C(=O)CCC2 (centres undefined)	?	32µM*	10%	?	?
Cc1ccc2c(c1)-c1cc(C)nn1C(c1sccc1C)N2 (centres undefined)	8.6e-08M*	32µM*	5%	-26%	8.9e-08M*
COCCCNc1oc(-c2ccccc2F)nc1C#N	/	20µM*	0%	32µM*	/
COc1ccc(C2C3=C(CCCC3=O)Nc3nc(SCc4ccccc4)nn32)cc1OC (centres undefined)	6.3e-08M*	i	-3%	?	6.2e-08M*
COC(=O)[C@H](CCSC)NC(=O)Nc1cc(C)ccc1C	2.4e-08M*	-2%	1%	-1%	1.8e-08M*
CCn1c(SCc2nc3ccccc3s2)nnc1-c1cccs1	i	-8%	2%	-13%	i
CN(C)S(=O)(=O)c1ccc(N2CCOCC2)nc1	2.3e-08M*	25µM*	-1%	25µM*	2.2e-08M*
O=C(NC1CCCC1)C(c1cccs1)N(C(=O)c1ccco1)c1ccc2c(c1)OCCO2 (centres undefined)	i	-13%	0%	12%	i
Cc1cc(C(=O)Nc2sc3c(c2C#N)CCCCC3)cs1	6.3e-08M*	?	-1%	16µM*	4.9e-08M*
Cc1cccc(C)c1NC(=O)C1(N(Cc2ccco2)C(=O)c2ccccn2)CCCC1	1.2e-08M*	-4%	0%	5%	?
N#Cc1nc(Cc2cccc3ccccc23)oc1N1CCOCC1	i	-6%	-2%	7%	i
COc1ccccc1CNc1cc(-c2ccc(C(=O)N(C)C)cc2)ncn1	i	4%	5%	3%	i
COc1ccccc1N1CCN(Cc2ccco2)CC1	i	1%	-1%	-14%	i
O=C1CC(c2ccccc2)Cc2nc(NCc3ccco3)ncc21 (centres undefined)	2e-07M*	25µM*	-1%	32µM*	1.9e-07M*
CCC(C(=O)NC1CCCC1)N(Cc1ccc2c(c1)OCO2)C(=O)c1snc(C(N)=O)c1N (centres undefined)	3.8e-08M*	-13%	13%	3%	4.5e-08M*
CC(C)(C)[C@@]1(O)CCN2C[C@@H]3c4ccccc4CCc4cccc(c43)[C@@H]2C1	i	-5%	-6%	11%	i
Cc1cc(C)n(-c2cc(N3CCOCC3)ncn2)n1	/	-8%	2%	-3%	/
Cc1nc2cncnc2n(Cc2ccccc2)c1=O	i	2%	-2%	-20%	i

Screening results from PubChem.
